PubChem BioAssay AID2544 (Sanford-Burnham Center for Chemical Genomics, 2010)
About 390 (0.12%) of roughly 330,000 compounds were called active.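 How the source made its calls: active means inhibition reaching a set limit with compound at 10 µM in the primary screen (cut at about 35% in these data); inactive means the rest.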 What follows is part of a selection rich in actives, with near analogues and random picks from the rest.

Each molecule was assayed against Intestinal-type alkaline phosphatase (Homo sapiens) (UniProt P09923) (assay: human IAP inhibitors, primary screen, biochemical, luminescence, uHTS (AID 2544;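 further: plate controls were DMSO wells with enzyme for no effect and no-enzyme buffer wells for full effect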)). Conditions: purified IAP, CDP-Star luminescence, 30 min; at 10 µM; stronger effect = higher value.
Chain of Intestinal-type alkaline phosphatase (Homo sapiens) (P09923 whole entry, looked up): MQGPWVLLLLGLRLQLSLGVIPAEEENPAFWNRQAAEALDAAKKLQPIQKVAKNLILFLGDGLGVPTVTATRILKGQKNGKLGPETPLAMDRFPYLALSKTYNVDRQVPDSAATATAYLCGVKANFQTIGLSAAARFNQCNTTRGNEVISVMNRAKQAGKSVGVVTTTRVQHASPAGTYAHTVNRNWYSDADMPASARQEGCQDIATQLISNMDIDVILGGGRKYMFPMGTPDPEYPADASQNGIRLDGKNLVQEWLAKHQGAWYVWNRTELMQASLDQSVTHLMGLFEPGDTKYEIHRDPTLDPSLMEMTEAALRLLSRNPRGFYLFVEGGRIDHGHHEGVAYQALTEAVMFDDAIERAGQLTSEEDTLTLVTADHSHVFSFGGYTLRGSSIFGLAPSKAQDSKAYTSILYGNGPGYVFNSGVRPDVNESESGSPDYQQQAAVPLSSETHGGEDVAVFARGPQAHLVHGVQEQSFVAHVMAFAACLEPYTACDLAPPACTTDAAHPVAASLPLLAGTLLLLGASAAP

Structure (SMILES)	inhibition
O=C1N=c2ccccc2=C/C1=C\c1c(O)[nH]c(=S)[nH]c1=O	-13% (inactive)
COc1ccc(-n2c(O)c(C(C)=Nc3ccc4c(c3)CCC4)c(=O)[nH]c2=O)cc1	-16.1% (inactive)
Cc1ccc2c(c1)=C/C(=C\c1c(O)[nH]c(=O)[nH]c1=O)C(=O)N=2	-9.3% (inactive)
COc1ccc(NC(=O)c2cn(CCC#N)nc2-c2ccc([N+](=O)[O-])cc2)cc1	1.2% (inactive)
O=C(OCCN1CCOCC1)C1(c2ccccc2)CCCC1	-11.7% (inactive)
CN(c1ccccc1)c1ccc([N+](=O)[O-])c2nonc12	45.8% (active)
Cc1ccc2c(c1)C1CN(C)CCC1N2C(=O)Cn1nnc(-c2ccccc2F)n1 (stereo not given)	-5.5% (inactive)
CCN(CC)c1ccc([N+](=O)[O-])c2cccnc12	26.2% (inactive)
CCOCCc1c(O)[nH]c(=S)[nH]c1=O	7.2% (inactive)
COc1ccccc1N=Nc1c(O)[nH]c(=S)[nH]c1=O	37.5% (active)
